# About 2,300 (1%) of roughly 220,000 compounds were called active. Entries that show only a call come without a potency. About 6% were inconclusive and are not listed. This is one part of a sample in which actives are shown more often than they occur. Unmarked numbers belong to inactive results. The call rests on the fitted dose curve; in most records, active means well fitted inhibition curve with a large enough effect; inconclusive means small, poorly fitted or top-dose-only effect, or effect the other way; inactive means no such curve, though single readings can be large or run the other way.
# Molecular target: Neuropeptide S receptor (Homo sapiens) (UniProt Q6W5P4)
# Sequence (Q6W5P4 whole entry, looked up): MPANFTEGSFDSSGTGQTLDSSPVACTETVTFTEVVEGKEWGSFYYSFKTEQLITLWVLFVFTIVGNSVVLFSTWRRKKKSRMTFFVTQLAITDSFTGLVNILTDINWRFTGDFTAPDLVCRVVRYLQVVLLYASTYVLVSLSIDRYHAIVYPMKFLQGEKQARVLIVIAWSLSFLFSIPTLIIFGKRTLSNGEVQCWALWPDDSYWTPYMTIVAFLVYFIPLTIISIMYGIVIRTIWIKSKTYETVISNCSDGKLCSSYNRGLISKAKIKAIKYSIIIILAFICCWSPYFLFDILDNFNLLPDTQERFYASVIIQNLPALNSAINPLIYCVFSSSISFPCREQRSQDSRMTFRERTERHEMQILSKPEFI
# Test: qHTS Assay for Antagonists of the Neuropeptide S Receptor: cAMP Signal Transduction; further: nearly all actives have a fitted effect of over 50% in size
# Details: CHO-NPSR cells, cAMP TR-FRET, antagonist mode; series mostly up to 38.3 µM
# Excerpt: NIH Chemical Genomics Center [NCGC] NIH Molecular Libraries Probe Production centers Network [MLPCN] MLPCN Grant: X01-DA026210-01 Assay Submitter (PI): Heilig, Markus Alexander NCGC Assay Overview: Neuropeptide S receptor (NPSR), previously known as GPR154, is a recently de-orphanized G protein coupled receptor. Its endogenous ligand is the 20 amino acids peptide Neuropeptide S (NPS). […] NPS and its receptor are found in various tissues. Specifically they are highly expressed in brain areas that have been implicated in modulation of arousal, stress and anxiety. Central administration of NPS in mice produces an unusual profile of activity by inducing wakefulness and arousal, while at the same time suppressing anxiety. Therefore, NPSR may represent a novel drug target for the treatment of sleep and anxiety disorders. To identify NPSR antagonists, we developed a cell-based cAMP assay. NPS can stimulate the production of cAMP in Chinese hamster ovary cells stably expressing NPS receptor. This change in intracellular cAMP level can be detected by a homogeneous LANCE cAMP assay based on the TR-FRET (time resolved fluorescence resonance energy transfer) between a europium-labeled cAMP tracer complex and a cAMP-specific antibody labeled with Alexa Fluor 647. The europium-labeled cAMP tracer complex is formed by the tight interaction between Biotin-cAMP (b-cAMP) and streptavidin labeled with Europium-W8044 chelate (Eu-SA). Light pulse at 320 nm excites the europium of the cAMP tracer and the energy emitted is transferred to the Alexa molecule bound to the cAMP antibody, generating a TR-FRET signal at 665 nm. Residual energy from the europium will produce a light at 620 nm. The native unlabeled cAMP from cell lysates competes with the europium-cAMP tracer for antibody binding and reversely reduces the emission signal of Alexa by interrupting FRET between the two labeled molecules. Both emission signals from the FRET donor (620 nm) and the acceptor (665 nm) can be detected by a plate reader in the TRF mode. Expression of result in fluorescence ratio (665 nm/620 nm) helps to normalize differences due to cell density and reagent dispensing. This assay was successfully optimized to a 1536-well plate format.
# NCGC Assay Protocol Summary: A Chinese hamster ovary (CHO) cell line stably expressing the NPS receptor (CHO-NPSR) was obtained from Dr. Heilig lab at NIAAA and maintained in F-12 Kaighn's media (Invitrogen, Carlsbad, CA, 21127) supplemented with 10 % FBS, 100 units/ml penicillin, 100 ug/ml streptomycin and 250 ug/ml geneticin at 37C, 5% CO2 in a humidified atmosphere. Before the assay, aliquots of cells were frozen and stored at -135C. The assay was performed in 1536-well format. Data are reported for both the ratio of the two emission wavelengths, and also for the component 'donor' channel, Em2=620. Data were normalized to the controls for basal activity (DMSO only) and 100% inhibition (No NPS control). IC50 values were determined from concentration-response data modeled with the standard Hill equation. NPS 1536-well assay protocol: (1) Fresh or frozen CHO-NPSR cells were suspended in F-12 Kaighn's media supplemented with 10 % FBS, 100 units/ml penicillin and 100 ug/ml streptomycin. Cells were plated at 4 ul/well (1200 cells) to white, tissue culture treated 1536-well plates, and then cultured at 37C, 5 % CO2 for 16 to 30 hours. (2) Add 23 nl/well of compound in DMSO solution. The final titration for each compound was between 0.6 nM and 46 uM. (3) Add 1 ul of stimulation reagent (1X HBSS buffer, 5 mM HEPES, 0.1% BSA, 500 uM RO-201724 (Sigma-Aldrich, B8279), 1.5% Alexa 647-labeled anti-cAMP antibody (from Perkin Elmer), 100 nM NPS) (4) Incubation at 37C, 5 % CO2 for 60 min. (5) Add 1 ul/well detection reagent. Detection reagent was prepared by adding biotin labeled cAMP (4%), streptavidin labeled with Europium-W8044 chelate (1.33%) and TritonX-100 (1%) to detection buffer. […]
# Potency means the concentration at half of the fitted maximal effect.
Compound,Potency,"activity change, negative = inhibition"
O=C(NCc1ccccn1)c1cc(Br)ccc1Cl,inactive,
O=C(NNC(=O)c1csc(-c2cccnc2)n1)Nc1ccc(Cl)cc1,inactive,
Brc1ccc2ncnc(NCc3cccnc3)c2c1,inactive,
Cn1c(S(=O)(=O)O)nc2ccccc21,inactive,
CC(OC(=O)c1ccc(NS(=O)(=O)c2ccc3[nH]c(=O)[nH]c3c2)cc1)C(=O)Nc1cccc(Cl)c1Cl (configuration not stated),inactive,
COc1cccc(OC)c1CN(C)C(=O)c1cnccc1C(F)(F)F,inactive,
COc1ccc(NC(=O)/C(Cl)=C(/Cl)S(=O)Cc2ccc(C)cc2)cn1 (configuration not stated),1 µM (active),
COCCN(Cc1cc2cc3c(cc2nc1Cl)OCO3)C(=O)c1cccc(C)c1,inactive,
CC(C)Cn1c(CN(Cc2ccccc2)Cc2ccccc2)nc2c1c(=O)n(C)c(=O)n2C,12.6 µM (active),
NC(=S)Nc1c(Cl)cccc1Cl,,7.17% [at 7.67 µM]
COc1ccc(/C(O)=C2\C(=O)C(=O)N(Cc3ccco3)C2c2ccc(OC)cc2OC)cc1 (configuration not stated),inactive,
Cc1ccc(C(=O)NNC2=Nc3cc([N+](=O)[O-])ccc3OC2)cc1,,-1.29% [at 7.67 µM]
CCOC(=O)c1cc2c(=O)n3ccccc3nc2n(CC(C)C)c1=NC(=O)c1c(-c2c(F)cccc2Cl)noc1C,3.98 µM (active),
Cc1cccn2c(CNCC(C)Oc3cccnc3)c(C(=O)N3CCOCC3)nc12 (configuration not stated),inactive,
Cc1sc(NC(=S)NC(=O)c2cccs2)nc1-c1ccc(CC(C)C)cc1,12.6 µM (active),
Cc1csc(Nc2ccc(Cl)cc2)[n+]1-c1ccc(Cl)cc1,10 µM (active),
COc1ccc(/C(O)=C2/C(=O)C(=O)N(c3nc(C)c(C)s3)C2c2ccco2)cc1 (configuration not stated),10 µM (active),
Nc1ccccc1Sc1cc(Cl)nnc1Cl,inactive,
CCOC(=O)CC1C(=O)NCCN1C(=O)COc1ccc(Br)cc1C (configuration not stated),inactive,
CCC(=O)NCCc1nc2ccccc2n1CC,inactive,
Cc1cc(-c2nc(C)c(-c3nnc(SCC(=O)Nc4ccccc4)n3C)s2)no1,inactive,
CN(c1ccccc1)S(=O)(=O)c1ccc(Cl)c(C(=O)OCC(=O)NCc2ccco2)c1,inactive,
O=C(Nc1ccc2c(c1)OCCO2)c1ccoc1,inactive,

Compound,Potency,"activity change, negative = inhibition"
CC(C)S(=O)(=O)c1csc(NC(=O)Nc2ccc(Cl)cc2)c1Cl,,14.8% [at 7.67 µM]
CSCC[C@H](NC(=O)CCCn1nnc2ccccc2c1=O)C(=O)O,inactive,
O=C(Nc1ccccc1)Nc1nnc(COc2ccccc2F)s1,inactive,
Cc1cc(N2C(=O)C(=O)/C(=C(/O)c3ccc(Cl)cc3)C2c2cccc(Br)c2)no1 (configuration not stated),12.6 µM (active),
CCOC(=O)c1cc(NC(=O)c2ccc(Cl)cc2)c(=O)oc1-c1ccccc1,inactive,
COc1ccc(CN2C(=O)C(C)S/C2=N/N=C/c2ccco2)cc1 (configuration not stated),inactive,
O=C(CN1CCCCC1)Nc1ccccc1Cl,inactive,
Cc1nc2nc(SCC(=O)c3ccccc3)[nH]c2cc1Br,inactive,
C/C(CC(=O)NC(C)c1ccccc1)=N\NC(N)=S (configuration not stated),inactive,
S=C(NCCc1ccccc1)Nc1ccccc1,inactive,
COc1cc(/C=N/O)ccc1OCc1ccc([N+](=O)[O-])cc1,inactive,
COc1ccc(N2C(=O)c3ccccc3NC2c2ccc(OC)c(CN3CCOCC3)c2)cc1 (configuration not stated),inactive,
CC1CC2=C(CC1/C=N/NC(N)=S)C(C)(C)CCC2 (configuration not stated),12.6 µM (active),
CC(C)n1c(CN2CCN(Cc3ccccc3)CC2)nc2ccccc21,inactive,
Cc1ccc(CSc2nnc(-c3cnccn3)n2C)cc1,inactive,
O=C(/C=C/c1ccccc1[N+](=O)[O-])NCC1CCCO1 (configuration not stated),inactive,
COc1ccc(C2/C=C\CN(S(=O)(=O)c3cccs3)CC(=O)N2Cc2ccc(F)cc2)cc1 (configuration not stated),inactive,
CC(C)CCn1c(CN(C)Cc2ccccc2)nc2c1c(=O)n(C)c(=O)n2C,inactive,
O=[N+]([O-])c1c(NCCO)cc(Sc2nc3ccccc3s2)c2nonc12,10 µM (active),
C/C(=N/NC(=O)CC(=O)N/N=C(\C)c1ccc([N+](=O)[O-])cc1)c1ccc([N+](=O)[O-])cc1,inactive,
COc1ccc(C(CC(=O)N2CCN(c3ccccc3)CC2)c2c(O)cc(OC)cc2OC)cc1 (configuration not stated),inactive,
COc1ccccc1N(C)S(=O)(=O)c1ccc(C(=O)NC2CCCCCC2)cc1,inactive,
Cc1ccc(C)c(S(=O)(=O)N2CC(=O)Nc3ccccc32)c1,,-7.92% [at 46.1 µM]

Compound,Potency,"activity change, negative = inhibition"
CCC(C)N1C(=S)SC(C)(C)C1N(O)C(=O)NC1CCCCC1 (configuration not stated),inactive,
Cc1ccc(NC(=O)/C(=C/c2ccc([N+](=O)[O-])cc2)NC(=O)c2ccccc2)cc1,inactive,
N#CC1=C(N)Oc2c(sc3ccccc23)C1c1ccco1 (configuration not stated),,-7.26% [at 7.67 µM]
Cc1ccc2cc(/C=N/Nc3ccc(C(=O)O)cc3)c(Cl)nc2c1,inactive,
CC(C)(C)c1ccc(CCC2OCC(CN3CCOCC3)O2)cc1 (configuration not stated),inactive,
Cc1nc(CNS(=O)(=O)c2cc([N+](=O)[O-])ccc2C)cs1,inactive,
CC(=O)O[C@]1(C(C)=O)CC[C@H]2[C@@H]3C=C(C)C4=CC(=O)CC[C@]4(C)[C@H]3CC[C@@]21C,3.98 µM (active),
COc1ccc(NC(=S)Nc2ccccc2Cl)cn1,inactive,
COC(=O)c1ccc(COc2ccc(/C=N/NC(=O)C(=O)Nc3ccc(OC)cc3)cc2OC)o1,inactive,
COc1cc(/C=C2/C(=O)NN(c3ccc(F)cc3)C2=O)cc([N+](=O)[O-])c1O,inactive,
N#C/C(=C1\CCCN1)c1nc(-c2ccccc2)cs1,inactive,
O=C(CCCl)Nc1ccc(S(=O)(=O)NCc2ccco2)cc1,inactive,
S=c1[nH]c2ccccc2c2ccccc12,inactive,
O=C(CC(O)(C(F)(F)F)C(F)(F)F)Nc1ccc(Cl)c(Cl)c1,6.31 µM (active),
COc1ccc(C(=O)C2CCCN(Cc3ccc4nonc4c3)C2)c(C)c1 (configuration not stated),inactive,
N#CCCCn1c(O)c(N=NC(=O)C(O)c2ccccc2)c2ccccc21 (configuration not stated),inactive,
O=C(Nc1ccccc1Cl)/C(Cl)=C(\Cl)S(=O)c1ccccc1 (configuration not stated),7.94 µM (active),
Cc1cccn2c(=O)c(/C=C3\SC(=S)N(CC(C)C)C3=O)c(NCCCOC(C)C)nc12,inactive,
Cc1cc(C)c(C#N)c(SCc2[nH]nc3c2C(c2ccccc2)C(C#N)=C(N)O3)n1 (configuration not stated),inactive,
Nc1ccc(N=Nc2ccccc2Cl)c(N)n1,inactive,
C/C(=N/OC(=O)c1c(-c2c(F)cccc2Cl)noc1C)c1cnccn1,inactive,

# Reference: PubChem BioAssay AID1461 (National Center for Advancing Translational Sciences (NCATS), 2008)
